Reference: the supplement of paper PMC11732987, “Enantioselective OTUD7B fragment discovery through chemoproteomics screening and high-throughput optimisation” (Communications Chemistry, 2025)

Assays:
Test in all cases: log2 ratio of Biotin-Ahx-Ub-VS probe labelling (fragment/DMSO); higher = less target engagement (more negative = stronger competition), active = hit call of the paper (q ≤ 0.05, log2 ratio ≤ -1)
Settings in all cases: compound concentration: 200 uM; treatment time: 3 h
[1] = target: T1, ALG13 (UniProt Q9NP73)
T1 sequence (whole entry): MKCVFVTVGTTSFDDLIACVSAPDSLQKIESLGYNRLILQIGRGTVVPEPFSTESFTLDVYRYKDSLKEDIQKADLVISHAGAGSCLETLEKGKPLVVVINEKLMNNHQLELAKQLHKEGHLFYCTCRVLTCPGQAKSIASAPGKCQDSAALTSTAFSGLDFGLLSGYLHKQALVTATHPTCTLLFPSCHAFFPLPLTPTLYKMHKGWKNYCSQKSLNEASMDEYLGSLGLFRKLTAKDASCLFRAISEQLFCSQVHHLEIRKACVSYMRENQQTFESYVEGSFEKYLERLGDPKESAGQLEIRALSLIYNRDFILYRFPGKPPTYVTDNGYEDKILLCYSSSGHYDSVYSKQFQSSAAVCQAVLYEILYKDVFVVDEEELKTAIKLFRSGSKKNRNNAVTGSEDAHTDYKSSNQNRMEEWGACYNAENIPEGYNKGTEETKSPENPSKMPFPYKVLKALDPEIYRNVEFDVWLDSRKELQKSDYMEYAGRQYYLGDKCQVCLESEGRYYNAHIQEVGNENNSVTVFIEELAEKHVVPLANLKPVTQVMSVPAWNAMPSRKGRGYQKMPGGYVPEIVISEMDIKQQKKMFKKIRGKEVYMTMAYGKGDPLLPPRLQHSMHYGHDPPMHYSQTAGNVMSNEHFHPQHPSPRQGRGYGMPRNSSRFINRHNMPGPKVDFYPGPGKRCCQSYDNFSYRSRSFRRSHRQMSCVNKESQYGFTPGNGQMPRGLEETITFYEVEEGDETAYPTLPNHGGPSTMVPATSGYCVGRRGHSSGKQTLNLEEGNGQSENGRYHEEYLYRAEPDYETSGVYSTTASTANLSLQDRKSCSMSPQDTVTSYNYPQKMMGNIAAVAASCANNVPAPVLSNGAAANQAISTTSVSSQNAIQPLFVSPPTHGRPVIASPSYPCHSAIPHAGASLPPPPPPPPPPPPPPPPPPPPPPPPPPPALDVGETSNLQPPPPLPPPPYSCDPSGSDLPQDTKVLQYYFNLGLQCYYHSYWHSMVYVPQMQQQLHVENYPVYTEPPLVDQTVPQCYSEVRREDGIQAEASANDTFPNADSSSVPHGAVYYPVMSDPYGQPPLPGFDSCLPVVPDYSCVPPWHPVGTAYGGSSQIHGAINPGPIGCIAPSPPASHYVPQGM
Summary of the method: (§1)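 Fragment (200 µM) or vehicle was incubated for 3 h with triplicate HEK293T lysate samples of 495 µg, which were then treated with Biotin-Ahx-Ub-VS at 0.5 µM final for 1 h. Labelled DUBs were enriched on NeutrAvidin, digested with LysC and trypsin, and analysed by diaPASEF LC-MS/MS. Values are average log2 fragment/vehicle ratios from an unpaired t-test on global-median-normalised Spectronaut label-free quantities, using proteins with ≥2 unique peptides.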

[2] = target: ATXN3 (UniProt P54252)
Summary of the method: as §1

[3] = target: T2, BAP1 (UniProt Q92560)
T2 sequence (whole entry): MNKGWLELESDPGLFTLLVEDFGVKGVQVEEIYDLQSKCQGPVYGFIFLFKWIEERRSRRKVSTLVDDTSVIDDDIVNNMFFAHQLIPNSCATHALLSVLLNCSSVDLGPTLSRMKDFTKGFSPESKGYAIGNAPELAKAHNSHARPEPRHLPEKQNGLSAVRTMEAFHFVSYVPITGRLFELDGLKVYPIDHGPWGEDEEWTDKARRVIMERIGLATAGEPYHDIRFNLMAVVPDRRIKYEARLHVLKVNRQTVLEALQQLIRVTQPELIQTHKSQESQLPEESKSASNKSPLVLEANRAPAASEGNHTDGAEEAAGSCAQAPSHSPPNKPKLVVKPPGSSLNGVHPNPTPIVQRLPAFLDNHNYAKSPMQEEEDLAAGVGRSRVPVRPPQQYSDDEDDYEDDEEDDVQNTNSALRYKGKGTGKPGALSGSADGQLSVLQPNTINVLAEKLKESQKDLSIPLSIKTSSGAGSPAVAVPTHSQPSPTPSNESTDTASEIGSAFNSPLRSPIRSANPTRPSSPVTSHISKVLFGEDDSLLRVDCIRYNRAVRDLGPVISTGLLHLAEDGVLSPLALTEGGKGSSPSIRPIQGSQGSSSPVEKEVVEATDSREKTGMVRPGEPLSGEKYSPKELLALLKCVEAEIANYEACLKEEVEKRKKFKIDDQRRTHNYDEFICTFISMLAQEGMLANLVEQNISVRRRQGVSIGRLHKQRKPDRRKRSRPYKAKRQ
Summary of the method: as §1

[4] = target: EIF3F (UniProt O00303)
Summary of the method: as §1

[5] = target: EIF3H (UniProt O15372)
Summary of the method: as §1

[6] = target: T3, FAM105A (UniProt Q9NUU6)
T3 sequence (whole entry): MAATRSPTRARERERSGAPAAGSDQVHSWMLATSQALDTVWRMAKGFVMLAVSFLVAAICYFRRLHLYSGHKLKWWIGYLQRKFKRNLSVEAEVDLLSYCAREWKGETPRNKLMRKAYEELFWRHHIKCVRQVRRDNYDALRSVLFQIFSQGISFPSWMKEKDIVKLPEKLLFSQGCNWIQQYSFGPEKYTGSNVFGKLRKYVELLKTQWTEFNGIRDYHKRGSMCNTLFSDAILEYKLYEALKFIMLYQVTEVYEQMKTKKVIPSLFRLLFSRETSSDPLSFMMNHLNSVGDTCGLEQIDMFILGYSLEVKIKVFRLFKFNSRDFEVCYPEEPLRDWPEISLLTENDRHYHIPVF
Summary of the method: as §1

[7] = target: OTUB1 (UniProt Q96FW1)
Summary of the method: as §1

[8] = target: T4, OTUD4 (UniProt Q01804)
T4 sequence (whole entry): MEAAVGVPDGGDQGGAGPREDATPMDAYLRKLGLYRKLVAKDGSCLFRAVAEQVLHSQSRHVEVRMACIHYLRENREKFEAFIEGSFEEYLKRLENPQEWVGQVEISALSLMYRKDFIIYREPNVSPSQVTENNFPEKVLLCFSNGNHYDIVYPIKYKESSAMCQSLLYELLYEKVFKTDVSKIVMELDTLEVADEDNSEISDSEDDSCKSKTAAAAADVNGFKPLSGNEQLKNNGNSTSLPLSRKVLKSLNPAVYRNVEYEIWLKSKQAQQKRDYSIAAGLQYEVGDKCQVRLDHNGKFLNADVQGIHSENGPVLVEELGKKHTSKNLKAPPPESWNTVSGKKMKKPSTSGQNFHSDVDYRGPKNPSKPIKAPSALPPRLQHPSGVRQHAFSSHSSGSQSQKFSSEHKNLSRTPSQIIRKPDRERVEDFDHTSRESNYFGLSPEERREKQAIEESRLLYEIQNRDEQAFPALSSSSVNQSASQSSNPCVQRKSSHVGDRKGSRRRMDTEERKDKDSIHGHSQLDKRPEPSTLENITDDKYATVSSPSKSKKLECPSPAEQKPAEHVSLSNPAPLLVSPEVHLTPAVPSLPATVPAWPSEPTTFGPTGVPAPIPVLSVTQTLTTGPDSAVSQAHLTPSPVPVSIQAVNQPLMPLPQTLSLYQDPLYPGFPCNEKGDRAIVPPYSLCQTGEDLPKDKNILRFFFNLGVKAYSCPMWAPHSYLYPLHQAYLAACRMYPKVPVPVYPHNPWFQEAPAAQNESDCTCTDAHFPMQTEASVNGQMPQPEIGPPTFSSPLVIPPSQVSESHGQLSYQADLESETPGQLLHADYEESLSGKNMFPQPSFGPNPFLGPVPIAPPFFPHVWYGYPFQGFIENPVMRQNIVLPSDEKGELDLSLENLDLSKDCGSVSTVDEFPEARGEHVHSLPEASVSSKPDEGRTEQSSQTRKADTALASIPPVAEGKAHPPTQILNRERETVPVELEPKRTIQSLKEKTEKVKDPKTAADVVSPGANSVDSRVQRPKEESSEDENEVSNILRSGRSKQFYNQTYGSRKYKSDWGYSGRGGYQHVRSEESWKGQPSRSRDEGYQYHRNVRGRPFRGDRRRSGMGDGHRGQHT
Summary of the method: as §1

[9] = target: T5, OTUD5 (UniProt Q96G74)
T5 sequence (whole entry): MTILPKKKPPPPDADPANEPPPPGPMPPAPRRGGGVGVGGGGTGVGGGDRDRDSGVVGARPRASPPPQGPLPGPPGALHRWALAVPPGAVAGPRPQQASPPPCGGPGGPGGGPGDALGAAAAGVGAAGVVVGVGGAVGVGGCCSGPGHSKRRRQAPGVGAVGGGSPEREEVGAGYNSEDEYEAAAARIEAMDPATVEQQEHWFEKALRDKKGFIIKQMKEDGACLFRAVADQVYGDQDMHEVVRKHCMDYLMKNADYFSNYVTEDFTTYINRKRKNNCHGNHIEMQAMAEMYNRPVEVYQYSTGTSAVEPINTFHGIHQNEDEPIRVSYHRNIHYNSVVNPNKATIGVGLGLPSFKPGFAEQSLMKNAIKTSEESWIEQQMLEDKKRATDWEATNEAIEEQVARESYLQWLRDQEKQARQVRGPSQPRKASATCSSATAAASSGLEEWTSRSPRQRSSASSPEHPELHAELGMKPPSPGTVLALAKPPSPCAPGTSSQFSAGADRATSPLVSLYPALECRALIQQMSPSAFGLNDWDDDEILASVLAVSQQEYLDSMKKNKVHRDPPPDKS
Summary of the method: as §1

Measured: log2 ratio of Biotin-Ahx-Ub-VS probe labelling

Chain of EIF3F (O00303 whole entry): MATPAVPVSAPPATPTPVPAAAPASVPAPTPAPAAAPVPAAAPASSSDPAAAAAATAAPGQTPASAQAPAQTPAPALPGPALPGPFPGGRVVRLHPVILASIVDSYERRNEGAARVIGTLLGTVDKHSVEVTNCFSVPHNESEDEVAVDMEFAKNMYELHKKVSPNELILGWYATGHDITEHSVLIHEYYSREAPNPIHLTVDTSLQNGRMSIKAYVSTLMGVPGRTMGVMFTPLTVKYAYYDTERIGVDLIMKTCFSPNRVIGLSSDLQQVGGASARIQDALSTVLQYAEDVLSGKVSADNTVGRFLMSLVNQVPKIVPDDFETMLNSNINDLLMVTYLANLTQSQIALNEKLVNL
Chain of OTUB1 (Q96FW1 whole entry): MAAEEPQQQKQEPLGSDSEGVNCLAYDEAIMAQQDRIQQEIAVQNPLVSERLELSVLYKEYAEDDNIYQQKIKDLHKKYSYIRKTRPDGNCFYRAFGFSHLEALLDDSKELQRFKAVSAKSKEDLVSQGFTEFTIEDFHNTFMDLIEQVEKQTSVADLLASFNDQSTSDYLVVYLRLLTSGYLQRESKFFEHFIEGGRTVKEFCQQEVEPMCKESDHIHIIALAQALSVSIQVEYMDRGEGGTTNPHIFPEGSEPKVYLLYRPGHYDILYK
Chain of ATXN3 (P54252 whole entry): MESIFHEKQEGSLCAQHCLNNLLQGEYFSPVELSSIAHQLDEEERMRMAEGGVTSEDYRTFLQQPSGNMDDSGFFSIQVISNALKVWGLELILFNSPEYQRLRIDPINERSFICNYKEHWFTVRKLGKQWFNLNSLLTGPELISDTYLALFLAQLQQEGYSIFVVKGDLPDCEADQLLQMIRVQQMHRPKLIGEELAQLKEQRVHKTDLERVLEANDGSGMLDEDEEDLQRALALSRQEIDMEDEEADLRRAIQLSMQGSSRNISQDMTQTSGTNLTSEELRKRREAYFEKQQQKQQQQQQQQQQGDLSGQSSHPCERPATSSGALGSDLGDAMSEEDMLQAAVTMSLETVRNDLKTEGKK
Chain of EIF3H (O15372 whole entry): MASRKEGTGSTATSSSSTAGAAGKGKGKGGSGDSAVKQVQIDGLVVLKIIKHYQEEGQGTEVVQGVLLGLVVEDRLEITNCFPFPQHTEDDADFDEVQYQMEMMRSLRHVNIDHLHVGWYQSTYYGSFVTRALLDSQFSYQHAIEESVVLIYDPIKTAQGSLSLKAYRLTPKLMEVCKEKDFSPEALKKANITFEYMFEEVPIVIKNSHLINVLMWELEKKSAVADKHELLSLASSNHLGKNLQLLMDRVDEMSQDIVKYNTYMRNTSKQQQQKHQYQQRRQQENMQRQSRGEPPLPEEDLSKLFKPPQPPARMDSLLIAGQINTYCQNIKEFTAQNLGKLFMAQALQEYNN

Cc1c(C#N)c(NC(=O)CCl)n(Cc2ccco2)c1C
inactive: [1] 0.126 | [2] -0.609 | [4] -0.174 | [5] -0.447 | [6] -0.107 | [7] 0.0458 | [8] -0.292 | [9] -0.61
active: [3] -3.61
